Laboratory results: PubChem BioAssay AID1159580 (chemical genetic matrix, 2015)
Screen size: about 5,500 compounds; about 2,000 (36%) were called active. About 18% were inconclusive and are not listed. No stated cut-off is given here; in the data, active means normalized growth mostly below about 0.91 (no sharp cut-off); inconclusive means no clear call, values can overlap the other calls; inactive means mostly above about 0.92. The list shows a part of the results.

Test: chemical genetic growth profiling, strain panel (AID 1159580);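 further: tested at 20 µM; growth read once vehicle control cultures reached saturation at 30 °C; 1 = growth at the plate median or of vehicle wells; lower values mean less growth of the strain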
Details: growth OD

Measured: normalized growth

ClC(Cl)=C(c1ccc(Cl)cc1)c1ccc(Cl)cc1
active: S. cerevisiae deletion strains, locus YKL068W, hits give low values 0.94 | S. cerevisiae deletion strains, locus YLR039C, strain RIC1, hits give low values 0.637 | S. cerevisiae deletion strains, locus YNL307C, strain MCK1, hits give low values 0.841
inactive: S. cerevisiae deletion strains, locus YJR075W, strain HOC1, hits give low values 0.947 | S. cerevisiae deletion strains, locus YKL009W, strain mrt4, hits give low values 0.995 | S. cerevisiae deletion strains, locus YKL085W, strain MDH1 (second series), hits give low values 0.931 | S. cerevisiae deletion strains, locus YKL085W, strain MDH1, hits give low values 0.931 | S. cerevisiae deletion strains, locus YKL160W, strain elf1, hits give low values 0.998 | S. cerevisiae deletion strains, locus YKL190W, strain CNB1, hits give low values 0.966 | S. cerevisiae deletion strains, locus YKR001C, strain vps1, hits give low values 0.949 | S. cerevisiae deletion strains, locus YKR026C, strain gcn3, hits give low values 1 | S. cerevisiae deletion strains, locus YKR091W, strain srl3, hits give low values 0.985 | S. cerevisiae deletion strains, locus YLL001W, strain dnm1, hits give low values 0.996 | S. cerevisiae deletion strains, locus YLL026W, hits give low values 0.993 | S. cerevisiae deletion strains, locus YLL041C, strain sdh2, hits give low values 0.991 | S. cerevisiae deletion strains, locus YLR027C, strain aat2, hits give low values 1.01 | S. cerevisiae deletion strains, locus YLR058C, strain SHM2, hits give low values 0.962 | S. cerevisiae deletion strains, locus YLR102C, strain apc9, hits give low values 0.954 | S. cerevisiae deletion strains, locus YLR113W, strain HOG1, hits give low values 0.979 | S. cerevisiae deletion strains, locus YLR221C, strain rsa3, hits give low values 0.994 | S. cerevisiae deletion strains, locus YLR258W, strain gsy2, hits give low values 0.985 | S. cerevisiae deletion strains, locus YLR262C, strain YPT6 (second series), hits give low values 1.04 | S. cerevisiae deletion strains, locus YLR262C, strain YPT6, hits give low values 0.652 | S. cerevisiae deletion strains, locus YLR268W, strain sec22, hits give low values 0.969 | S. cerevisiae deletion strains, locus YLR320W, strain mms22, hits give low values 0.967 | S. cerevisiae deletion strains, locus YLR330W, strain CHS5, hits give low values 0.962 | S. cerevisiae deletion strains, locus YLR342W, strain FKS1 (second series), hits give low values 0.879 | S. cerevisiae deletion strains, locus YLR342W, strain FKS1, hits give low values 0.983 | S. cerevisiae deletion strains, locus YLR357W, strain rsc2, hits give low values 1 | S. cerevisiae deletion strains, locus YLR370C, strain arc18, hits give low values 0.996 | S. cerevisiae deletion strains, locus YLR371W, strain rom2, hits give low values 0.953 | S. cerevisiae deletion strains, locus YLR384C, strain iki3, hits give low values 0.987 | S. cerevisiae deletion strains, locus YLR418C, strain cdc73, hits give low values 0.905 | S. cerevisiae deletion strains, locus YML016C, strain PPZ1, hits give low values 0.946 | S. cerevisiae deletion strains, locus YML032C, strain rad52, hits give low values 0.949 | S. cerevisiae deletion strains, locus YML120C, strain ndi1, hits give low values 0.988 | S. cerevisiae deletion strains, locus YML124C, strain tub3, hits give low values 0.942 | S. cerevisiae deletion strains, locus YMR058W, strain fet3, hits give low values 0.996 | S. cerevisiae deletion strains, locus YMR078C, strain ctf18, hits give low values 0.925 | S. cerevisiae deletion strains, locus YMR125W, strain sto1, hits give low values 0.988 | S. cerevisiae deletion strains, locus YMR129W, hits give low values 0.997 | S. cerevisiae deletion strains, locus YMR205C, strain PFK2, hits give low values 0.959 | S. cerevisiae deletion strains, locus YMR223W, strain ubp8, hits give low values 0.964 | S. cerevisiae deletion strains, locus YMR231W, strain pep5, hits give low values 0.999 | S. cerevisiae deletion strains, locus YMR263W, strain SAP30, hits give low values 0.96 | S. cerevisiae deletion strains, locus YMR307W, strain GAS1, hits give low values 0.978 | S. cerevisiae deletion strains, locus YNL067W, strain RPL9B, hits give low values 0.974 | S. cerevisiae deletion strains, locus YNL071W, strain lat1, hits give low values 1 | S. cerevisiae deletion strains, locus YNL128W, strain TEP1, hits give low values 0.973 | S. cerevisiae deletion strains, locus YNL153C, strain GIM3, hits give low values 0.98 | S. cerevisiae deletion strains, locus YNL183C, strain NPR1, hits give low values 0.986 | S. cerevisiae deletion strains, locus YNL209W, strain ssb2, hits give low values 0.994 | S. cerevisiae deletion strains, locus YNL233W, strain BNI4, hits give low values 0.981 | S. cerevisiae deletion strains, locus YNL248C, strain rpa49, hits give low values 0.993 | S. cerevisiae deletion strains, locus YNL250W, strain rad50, hits give low values 0.917 | S. cerevisiae deletion strains, locus YNL271C, strain bni1, hits give low values 0.957 | S. cerevisiae deletion strains, locus YNL298W, strain CLA4, hits give low values 0.953 | S. cerevisiae deletion strains, locus YNL322C, strain KRE1 (second series), hits give low values 0.989 | S. cerevisiae deletion strains, locus YNL322C, strain KRE1, hits give low values 0.963 | S. cerevisiae deletion strains, locus YNR049C, strain mso1, hits give low values 0.994 | S. cerevisiae deletion strains, locus YNR052C, strain pop2, hits give low values 0.954 | S. cerevisiae deletion strains, locus YOL006C, strain TOP1, hits give low values 1.01 | S. cerevisiae deletion strains, locus YOL012C, strain htz1 0.487 | S. cerevisiae deletion strains, locus YOL147C, strain pex11, hits give low values 0.946 | S. cerevisiae deletion strains, locus YOR001W, strain rrp6, hits give low values 0.989 | S. cerevisiae deletion strains, locus YOR061W, strain CKA2, hits give low values 0.957 | S. cerevisiae deletion strains, locus YOR069W, strain VPS5, hits give low values 0.955 | S. cerevisiae deletion strains, locus YOR070C, strain gyp1, hits give low values 1 | S. cerevisiae deletion strains, locus YOR080W, strain dia2, hits give low values 0.988 | S. cerevisiae deletion strains, locus YOR083W, strain WHI5, hits give low values 0.994 | S. cerevisiae deletion strains, locus YOR106W, strain vam3, hits give low values 1 | S. cerevisiae deletion strains, locus YOR136W, strain idh2, hits give low values 0.96 | S. cerevisiae deletion strains, locus YOR144C, strain elg1, hits give low values 0.952 | S. cerevisiae deletion strains, locus YOR184W, strain ser1, hits give low values 0.954 | S. cerevisiae deletion strains, locus YOR231W, strain MKK1, hits give low values 1.04 | S. cerevisiae deletion strains, locus YOR265W, strain rbl2, hits give low values 0.992 | S. cerevisiae deletion strains, locus YOR270C, strain vph1, hits give low values 0.978 | S. cerevisiae deletion strains, locus YOR290C, strain snf2, hits give low values 0.99 | S. cerevisiae deletion strains, locus YOR316C, strain cot1, hits give low values 0.945 | S. cerevisiae deletion strains, locus YPL051W, strain arl3, hits give low values 0.989 | S. cerevisiae deletion strains, locus YPL055C, strain LGE1, hits give low values 0.983 | S. cerevisiae deletion strains, locus YPL078C, strain atp4, hits give low values 0.991 | S. cerevisiae deletion strains, locus YPL106C, strain sse1, hits give low values 0.991 | S. cerevisiae deletion strains, locus YPL240C, strain hsp82, hits give low values 0.989 | S. cerevisiae deletion strains, locus YPL241C, strain CIN2, hits give low values 0.973 | S. cerevisiae deletion strains, locus YPL256C, strain CLN2, hits give low values 1.05 | S. cerevisiae deletion strains, locus YPR119W, strain clb2, hits give low values 0.932 | S. cerevisiae deletion strains, locus YPR141C, strain kar3, hits give low values 0.93 | S. cerevisiae deletion strains, locus YPR163C, strain tif3, hits give low values 0.952 | S. cerevisiae deletion strains, locus YPR167C, strain met16, hits give low values 0.942 | S. cerevisiae deletion strains, strain wtn01, hits give low values 0.936 | S. cerevisiae strains, strain wild type, hits give low values 0.958
